Source: PubChem
FAS TE block: blocks the thioesterase domain of human fatty acid synthase; recombinant FAS-TE, OMFH fluorogenic substrate, fluorescence endpoint; inhibition, % at 15 µM; 360,000 compounds, 0.67% hits; AID 602261;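 active means compounds whose normalised, plate-corrected inhibition of enzyme fluorescence in the single-dose primary screen is 50% or more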;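 further: 0% = DMSO with enzyme and 100% = substrate without enzyme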
Mot1-301 SUMO: blocks SUMOylation pathway, rescuing yeast Mot1-301 growth | S. cerevisiae Mot1-301 growth rescue, ATP luminescence, 38.5C; percent above DMSO median, 100 means doubled | growth rescue, % at 18.8 µM | 320,000 compounds, 1% hits;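 active means every valid replicate shows activation above 250% relative to neutral control wells; inactive means the rest, any valid replicate at or below 250%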;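 further: OY570 slx delta 5 strain wells were the positive control but not used for scaling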
aDG glyco up: increases alpha dystroglycan glycosylation; Pro5-aDG cells, alpha-DG glycosylation AlphaScreen (IIH6); 0% Pro5, 100% B10-LARGE cell signal; activation, % at 10 µM; 360,000 compounds, 0.22% hits;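 active means activation of at least 8% versus controls, or a plate z-score of at least 8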;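 further: Pro5 are CHO cells carrying HIG-tagged alpha-DG that lacks glycosylation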
MPTP block: permeability transition pore inhibition; isolated mouse mitochondria, Ca2+ swelling absorbance, 30 min; inhibition, % at 10 µM; 360,000 compounds, 1.4% hits;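 active means inhibition of 50% or more, scaled per plate between neutral and stimulator controls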;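 further: 0% = DMSO wells given calcium and 100% = 1 mM EGTA wells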
H9c2 protect: protects H9c2 cardiomyocytes from peroxide injury; H2O2 injury protection, ATPLite, 2 h; protection from H2O2 cell death, % at 20 µM; 360,000 compounds, 0.63% hits;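 active means compounds giving at least 50% protection of heart cells from peroxide-induced death in the single-dose screen, raw or plate-pattern-corrected value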;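 further: 0% = DMSO wells with peroxide and 100% = DMSO wells without peroxide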
CR mimetic SO: lowers age-related superoxide in aged yeast cells; S. cerevisiae aged cells, superoxide DHE fluorescence; hits give low values; superoxide response (% of plate mean), % at 10 µM; 330,000 compounds, 0.18% hits; AID 2690;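 active means superoxide response under a set limit, about three screen SD below normal, cut at about 65% in these data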;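 further: yeast aged for seven days with compound at 30 °C before DHE staining; 100% = average MFI of all compound-treated wells on the plate with controls excluded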
Mot1 SUMO dose: inhibits SUMO pathway, affecting Mot1-301 yeast growth; shares compounds with Mot1-301 SUMO; S. cerevisiae Mot1-301 galactose growth, ATP luminescence, 24 h; -100 = growth of slx-deleted rescue strain; growth activity, percent, % at 42 µM; 2,300 tested, under 10 active; AID 493004;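 active means Signal drops as the depositor expects, and the fitted half-maximal dose is no more than ten times the top valid tested dose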;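 further: more negative values mean stronger growth rescue toward the control strain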
Numbers without * were called inactive; x = no result given; + = active, no number; ! = a repeat was not active; [ ] = another dose, or the depositor's remark. Most compounds without a hit are left out; they make up all but 3.8% or so of the library.

SMILES	FAS TE block	Mot1-301 SUMO	aDG glyco up	MPTP block	H9c2 protect	CR mimetic SO	Mot1 SUMO dose
O=C(c1ccco1)N1CCN(C2CC(=O)N(c3ccc(F)c(Cl)c3)C2=O)CC1 (stereo not given)	-3	551*	0	-2	0	111	-1
Cc1ccc(NC(=O)Cn2c(=O)c3cccn3c3ccccc32)c(Cl)c1	3	-2	0	1	10	103	x
CS(=O)(=O)Nc1ccccc1C(=O)NCCSCc1ccccc1	3	523*	0	0	4	110	0
O=c1/c(=C/c2ccco2)sc2nc(-c3ccccc3Br)nn12	-1	381*	0	1	3	108	1
COc1cccc(Cn2cnc3c(NS(=O)(=O)c4cccc(Cl)c4Cl)c(C)c(C)cc32)c1	29	411*	0	-1	-7	95	-1
O=[N+]([O-])c1cc2ccccc2c(O)c1O	-2	x	0	0	-1	x	x
O=C(NCCSc1ccccc1)c1ccc(Br)cc1	10	57	0	2	-2	92	x
Cc1ccccc1C(=O)NNC(=O)/C=C\C(=O)O	-2	792*	0	1	9	93	0
Cc1ccc(-c2csc(NC(=O)c3ccc(C)o3)n2)cc1	25	182	0	1	0	95	x
CCC(=O)N(C1=C(NC)C(=O)c2ccccc2C1=O)C(C)C	-1	19	1	2	-8	195	x
Cc1ccc(C)c(NC(=O)COC(=O)c2ccc3c(c2)OCO3)c1	2	975*	0	2	-5	88	0
O=C(O)c1ccc(Cl)cc1NC(=O)C1CCN(S(=O)(=O)c2cccs2)CC1	-1	x	0	0	1	x	x
CCc1nc2ccc(C(=O)N(C)C(C)C)cn2c1N(CCC(C)C)CCN(C)C	-12	x	0	0	5	x	x
O=S(=O)(/C=C/C=C/S(=O)(=O)c1ccccc1)c1ccccc1	2	x	0	-2	-19	x	x
CC1CCCCN1CCNC(=O)c1cc2c(-c3ccccc3F)nn(C)c2s1 (stereo not given)	0	11	0	1	-29	95	x
NC(=S)Nn1c(CCC(=O)O)ccc1-c1ccccc1	-7	10	0	-1	6	97	x
CCN(CC)CCCNC(=O)C1c2ccccc2C(=O)N(CCOC)C1c1ccc(F)cc1 (stereo not given)	-1	691*	0	1	-2	103	0[21 µM]
CC(=O)c1ccc(-c2cnc3c(NC=O)cc(-c4ccc(N5CCN(C)CC5)cc4)cn23)cc1	-7	x	0	2	15	x	x
Cc1cc(S(=O)(=O)N2CCCC(N3CCOCC3)C2)c(C)cc1Cl (stereo not given)	1	421*	0	-1	-1	98	0
CC(=O)c1ccc(OCc2cc(C(=O)N3CCN(C4CCCC4)C(=O)C3)no2)cc1	0	-10	0	-2	-5	99	x
CN(C(=O)COC(=O)c1cc(-c2ccc(Cl)s2)nc2ccccc12)C1CCS(=O)(=O)C1 (stereo not given)	20	511*	0	0	-3	102	1
CCOc1ccccc1C(=O)NCc1ccc2c(c1)OCO2	2	879*	0	0	-2	92	-1
Cc1cc2c3c(c1)C1(SCC(=O)N1c1ccc(F)cc1)C(=O)N3C(C)(C)CC2C (stereo not given)	-87	423*	0	-1	-6	84	-1
CCS(=O)(=O)c1nc(S(=O)(=O)c2ccc(Cl)cc2)c(N2CCc3ccccc3C2)s1	18	444*	0	1	-2	102	0
Cc1cc(C)cc(NC(=O)NCc2c(-c3ccccc3)noc2C)c1	2	22	0	26	-9	109	x
SMILES	FAS TE block	Mot1-301 SUMO	aDG glyco up	MPTP block	H9c2 protect	CR mimetic SO	Mot1 SUMO dose
CC(=O)N1CCC2(CC1)CC(=O)c1cc(OCC(=O)N3CCCC3)ccc1O2	-2	488*	0	0	4	106	1
C[C@H](NC(=O)OC(C)(C)C)C(=O)NCC1CCC(C(=O)N[C@@H](Cc2ccccc2)C(=O)O)CC1 (stereo not given in full)	-4	477*	0	0	0	123	1
C(=N\Nc1ccccc1)/c1ccc(N2CCOCC2)cc1	4	63	0	0	-8	96	x
O=C(Nc1nc(-c2ccccn2)cs1)c1ccc(Cl)s1	9	42	2	0	31	95	x
COc1ccc(S(=O)(=O)N2CCc3cc4c(cc3C2C)OCCCO4)cc1 (stereo not given)	15	600*	0	-1	-6	81	-1
Cc1cc(NC(=O)Nc2ccc(OCc3ccccc3)cc2)n(C)n1	-4	-1	0	2	-9	113	x
Cn1c(=O)n(C)c2cc([N+](=O)[O-])c(N3CCN(CCO)CC3)cc21	-6	-12	0	-1	0	96	x
CN(C)c1ccc(/C=C/c2cccc[n+]2[O-])cc1	-9	584*	0	2	0	91	0
O=C1C(=Cc2ccccc2O)SC(=S)N1CCCN1CCOCC1	3	x	1	-2	3	x	x
COc1ccccc1/C=C/C1(C(=O)NC2CCCC2)CC(=O)N1c1ccccc1 (stereo not given)	16	13	0	2	-5	98	x
CCOC(=O)C1CCN(Cc2ccc(OCc3ccccc3)cc2)CC1	5	555*	0	8	-2	93	-1
O=C(OCc1ccccc1)N1CCC2CC1c1cc(-c3cc4ccccc4o3)ccc12 (stereo not given)	29	x	0	-2	-12	x	x
CC1CCN(C(=O)c2[nH]cnc2C(=O)Nc2ccon2)CC1	-9	5	0	0	-1	67	x
CC(=O)NCCNc1nc2cc(-c3cscc3C)sc2c(=O)n1C	-2	x	0	0	6	x	x
O=C(COc1ccccc1)NCCS(=O)(=O)N1CCN(c2ccccc2)CC1	4	380*	0	-1	-3	101	0
COc1ccc(N2CCN(c3cc(C(=O)NC4CCCCC4)ncn3)CC2)cc1OC	-1	x	0	0	3	x	x
NC(=O)c1cc2ccccc2o/c1=N/NC(=O)c1ccccc1	-4	-11	0	1	12	74	x
Cc1ccc(S(=O)(=O)N2CCOCC2)cc1NC(=O)COC(=O)CNC(=O)c1ccccc1	-8	532*	0	1	-10	102	0
CC(=O)C1CCC2C3CCC4=CC(=O)CCC4(C)C3(F)C(O)CC12C (stereo not given)	-11	x	0	1	3	x	x
Cc1ccc(C(=O)NC(Cc2c[nH]c3ccccc23)C(=O)O)o1 (stereo not given)	-8	+	0	3	-8	107	0
